Source: PubChem BioAssay (NCI)
Where “and” joins values, the source holds several entries; their conditions need not be identical. Equal values may be shown once. This is part of a sample that, as a whole, favours compounds with a hit. Of some 83,000 tested, about 20% had one in any assay.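 Each cell line was grown in a 96-well plate and treated with one concentration of compound for 48 hours. Values below 10 were considered active.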 Calls of active or inactive are those of the source.

tested on: HL-60(TB) leukemia; test: NCI-60 one-dose screen, 48 h (100 = growth as untreated, 0 = no growth, -100 = all killed); settings: 10 µM unless noted

Row | Structure (SMILES) | growth
1 | O=c1ccn(-c2ncnc3nc[nH]c23)cc1 | 92.7% (inactive)
2 | COc1cc(-c2c3c(c(Br)n2Cc2ccccc2)-c2nc(N)sc2CC3)cc(OC)c1OC | 68.4% (inactive)
3 | Cc1ccc(-c2csc(NC(=O)CN3CCN(c4cc5c(cc4F)c(=O)c(C(=O)O)cn5C4CC4)CC3)n2)cc1 | -56.3% (active)
4 | Nc1ncnc2nc(Br)[nH]c12 | 90.3% (inactive)
5 | CNC(=O)Cc1nc(-c2cccc(NS(=O)(=O)c3c(F)cccc3F)c2F)c(-c2ccnc(Nc3ccccc3)n2)s1 | 57.8% (inactive)
6 | CCN(CC)c1ccc(/C=C/c2ccc3cc(C)ccc3[n+]2CC)cc1 | -41.5% (active)
7 | COC(=O)/C=C/c1cc(O)c2c(c1)C(C(=O)OC)C(c1ccc(O)c(O)c1)O2 (stereo not given) | -10.5% (active) and -0.307% (active)
8 | COc1nc2ccccc2s1 | 94.5% (inactive)
9 | CCC(C)CC(C)C(=O)c1c(O)ccn(OC)c1=O (stereo not given) | 94.6% (inactive)
10 | COc1ccccc1Nc1nc2c(s1)C1=CC[C@H]3[C@@H]4CC[C@H]([C@H](C)CCCC(C)C)[C@@]4(C)CC[C@@H]3[C@@]1(C)CC2 | 102% (inactive)
11 | Cc1ccc(Cl)c(NS(=O)(=O)c2ccc(-c3cnc(C4CC4)o3)cc2)c1 | -22% (active)
12 | COc1cccc(CC(C)=C(c2ccc(OCCN(C)C)cc2)c2ccc(OCCN(C)C)cc2)c1 | -62.5% (active)
13 | O=C1C(Cl)=C(Oc2ccccc2)C(=O)c2ccccc21 | 76% (inactive)
14 | CCCCn1c(=O)[nH]c(N)c([C@@H]2c3c([nH]c(=O)n(CCCC)c3=O)Oc3ccc4ccccc4c32)c1=O | 13.4% (inactive)
15 | NCCCOc1cc2ccccc2cc1C(=O)NCCCOc1cc2ccccc2cc1C(=O)Nc1ccc(Cl)cc1O | -62% (active)
16 | Nc1nc(-c2cc3ccccc3o2)cc(=O)c(=O)[nH]1 | 107% (inactive)
17 | CCN(CC)CCCN1C(=O)c2c(c(C)c3c(oc4cc(O)ccc43)c2C)C1=O | -47.9% (active)
18 | CN(C)C/C=C/C(=O)Nc1cc2c(Nc3ccc(F)c(Cl)c3)ncnc2cc1O[C@H]1CCOC1 | -44.7% (active)
19 | O=c1c2cc(-c3ccccc3)sc2nc2sc(-c3ccccc3)nn12 | 96.4% (inactive)
20 | Cc1ccc(NC(=S)NNC(=S)NNc2ccccc2)cc1C | 20.4% (inactive)

Row | Structure (SMILES) | growth
21 | CO/N=C/C=C\C(=O)N/C=C/C[C@H]1/C=C/[C@H](O)/C=C\C=C\c2cccc(O)c2C(=O)O1 | 23.3% (inactive) and -28.4% (active)
22 | O=C(/C=C/c1ccccc1)c1ccc(Nc2nc(NCCO)nc(Nc3ccc(Cl)cc3)n2)cc1 | 101% (inactive)
23 | O=C1COCCN1c1ccc(Nc2nc(Cl)nc(OCc3cn(Cc4ccccc4)nn3)n2)cc1 | 40.3% (inactive)
24 | O=C(N/N=C/c1cccc2ccccc12)C1CC1 | 71.3% (inactive) and 95.7% (inactive)
25 | COc1cc(-c2nccc3cc4c(cc23)OCO4)cc(OC)c1OC | 5.43% (active) and 9.65% (active)
26 | ClCC(Cl)[C@@H]1CC2C=CC1C2 (stereo not given in full) | 104% (inactive)
27 | COc1ccc(Cl)cc1Nc1nc(C(F)(F)F)ccc1C(=O)N/N=C/c1cc(OC)c(OC)c(OC)c1 | -32.3% (active)
28 | CN1CCN(Cn2nc(-c3cc(Cl)cc(Cl)c3Cl)n(/N=C/c3ccc(Cl)cc3)c2=S)CC1 | -38.6% (active)
29 | O=c1sc2ncnc3ncn1c32 | 85.1% (inactive)
30 | CCN1CCN(C(=O)[C@]23CCC(C)(C)C[C@H]2C2=CC[C@@H]4[C@@]5(C)CC/C(=N/O)C(C)(C)[C@@H]5CC[C@@]4(C)[C@]2(C)CC3)CC1 | -9.73% (active)
31 | COc1cc2c(Nc3ccc(Cl)c(Cl)c3F)ncnc2cc1OCC1C[C@@H]2CN(C)C[C@@H]2C1 (stereo not given in full) | -53.2% (active) and 41.1% (inactive)
32 | FC(F)(F)c1cccc(-c2[nH]ncc2-c2nnnn2-c2ccccc2)c1 | 3.68% (active)
33 | Nn1c(Nc2ccc(S(=O)(=O)Nc3ncccn3)cc2)nnc(/C=C/c2c(O)ccc3ccccc23)c1=O | 86.1% (inactive)
34 | Cc1c(C(=O)O[C@H]2[C@@H]3[C@H](C)CC[C@H]3[C@]3(C)O[C@@]2(C2CCCCC2)C[C@H]3OC(=O)CO)ccc2ccccc12 | -31.5% (active)
35 | Cc1ccc(C)c(C(O)(c2cc(C)ccc2C)C2(O)CCCCC2)c1 | 96.5% (inactive)
36 | O=C1Nc2ccccc2SC1c1ccccc1Cl (stereo not given) | 71% (inactive)
37 | CNc1ccc(Cl)cc1S(=O)(=O)c1ccccc1[N+](=O)[O-] | 65.3% (inactive) and 79.9% (inactive)
38 | CC(=O)O[C@H]1C(=O)[C@@]2(C)C([C@H](OC(=O)c3ccccc3)[C@]3(O)C[C@H](OC(=O)[C@H](O)[C@@H](NC(=O)c4ccccc4)c4ccccc4)C(C)=C1C3(C)C)[C@]1(OC(C)=O)CO[C@@H]1C[C@@H]2O (stereo not given in full) | 9.14% (active)
39 | COc1cc(/C=N/Nc2nc3c([nH]2)c(=O)n(C)c(=O)n3C)ccc1O | 90.7% (inactive) and 103% (inactive)
40 | CC1(C)OC2C(CO[Si](C)(C)C(C)(C)C)OC(n3c(I)c(C#C[Si](C)(C)C)c(=O)[nH]c3=O)C2O1 (stereo not given) | 69.5% (inactive)
